Compound activity from PubChem.
FAS-TE inh = inhibitors of human fatty acid synthase thioesterase domain | P49327 | recombinant FAS-TE, OMFH fluorogenic substrate, fluorescence endpoint | inhibition, % at 15 µM | hit rate 0.67% among 360,000 | AID 602261;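 active = compounds whose normalised, plate-corrected inhibition of enzyme fluorescence in the single-dose primary screen is 50% or more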
NR3A LBD binder = NR3A (human) ligand-binding domain modulation; NR3A LBD differential scanning fluorimetry, Tm shift; 0% = protein alone, 100% = glycine-bound protein; Tm shift relative to glycine control, % at 25 µM; hit rate 2.5% among 340,000;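 active = melting temperature shift of at least 10% of the positive control shift, at one fixed dose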
rCAG RNA binder = molecules binding r(CAG) RNA repeats; r(CAG) RNA repeat, TO-PRO-1 dye displacement fluorescence; inhibition, % at 3 µM; hit rate 1.3% among 370,000;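 active = inhibition above the plate cutoff, the mean of all test compounds on that plate plus 3 SD, cut at about 35% in these data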;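 also: higher means more dye released from RNA so lower well fluorescence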
NadD block = inhibitors of Staphylococcus aureus NadD; purified NadD enzyme, colorimetric absorbance read-out; inhibition, % at 20 µM; hit rate 0.78% among 360,000; AID 602399; in the data active = inhibition above about 26%
NadD conf = NadD (S. aureus) inhibition, single concentration confirmation. shares compounds with NadD block. purified S. aureus NadD, colorimetric enzyme assay. inhibition, % at 20 µM. hit rate 13% among 2,000. AID 624309; in the data active = inhibition mostly above about 42%, no sharp cut-off; inactive = mostly below about 42%
A number is an active result; – = inactive; · = no result given. Rows were chosen to be rich in hits. Some 4.3% of all compounds tested hit in one or more screens of this group.

SMILES	FAS-TE inh	NR3A LBD binder	rCAG RNA binder	NadD block	NadD conf
O=C(/C=C/c1ccco1)NC(=S)Nc1ccc(O)c(-c2nc3ccccc3s2)c1	–	–	–	47	–
O=[N+]([O-])c1ccc(/C=N/Nc2nc(-c3ccccc3)c3cc(Br)ccc3n2)o1	–	–	–	41	–
CC(C)(C)C(=O)Nc1ccc(C(=O)N/N=C/c2ccccc2OC(=O)c2ccccc2)cc1	–	–	–	–	·
Cc1cc(N2CCN(C(=O)Oc3ccc(C(F)(F)F)cc3)CC2)c2ccccc2n1	·	·	–	·	·
Cc1cccc(NC(=O)CCS(=O)(=O)c2ccccc2)c1C	·	·	–	·	·
N/C(=N\C(=O)OCc1ccccc1)N(CC#CC1=CCCCC1)CC1CC1	·	·	–	·	·
Clc1cc(Cl)cc(CN2CCN(c3ncc(Cc4ccccc4)cn3)CC2)c1	·	·	–	·	·
CCOC(=O)c1cc(-c2ccco2)nc2c1c(C)nn2-c1ccccc1	–	–	–	33.3	–
CC(=O)OC12CCCN(C1)/C(=C/c1ccccc1)C2 (configuration not stated)	·	·	–	·	·
COc1ccc2nc3sc(C(=O)NCCCN4CCc5ccccc5C4)cc3cc2c1	–	23	–	30	–
NC(N)=NS(=O)(=O)c1ccc(NC(=S)NC(=O)c2sc3ccccc3c2Cl)cc1	–	–	–	43	–
Cc1cc(N2C(=O)C=CC2=O)c([N+](=O)[O-])cc1C	–	–	·	–	·
Cc1ccc(Cn2c(C3CCCN3c3nc(-c4cc(Cl)c(N)c(Cl)c4)cs3)nc3cc(Cl)c(Cl)cc32)cc1 (configuration not stated)	–	–	–	51.3	43.3
Cc1nn(-c2ccccc2)c(C)c1NC(=O)COC(=O)c1cc([N+](=O)[O-])ccc1NCCO	–	–	–	–	·
CC(C)COc1ccc(C(=O)N/C(=C\c2cccc([N+](=O)[O-])c2)C(=O)OC(C)C)cc1	–	–	–	–	·
CCOc1ccc(NC(=O)Nc2cccc(C(=O)O)c2)cc1	–	–	–	–	·
COc1ccc(S[C@]2(C(=O)N3CCOCC3)CC(=O)N(S(=O)(=O)c3ccc(F)cc3)[C@@H]2c2ccc(OC)cc2)cc1	·	·	–	·	·
O=C(COc1ccc(Br)cc1Br)NNC(=O)c1cccs1	–	–	–	–	·
O=S1(=O)c2ccc(N3CCCC3)cc2Oc2ccccc2CN1Cc1cn(Cc2ccc(Cl)cc2)nn1	·	·	–	·	·
COc1cc(/C=C/C(=O)O)ccc1OS(=O)(=O)c1cc(C)ccc1C	–	–	–	–	·
Cc1ccc(NC(=S)NCCC2=CCCCC2)cc1	–	–	–	–	·
O=C(N/N=C/c1coc2ccccc2c1=O)c1cn(-c2ccccc2)nc1-c1ccccc1	–	–	–	36.4	–
COc1ccccc1Cc1c(-c2ccco2)nc2cc(C)c(Br)c(C)n12	–	·	–	60	–
CCOc1ccc(S(=O)(=O)N(CC(=O)N/N=C/c2ccc(-c3ccc([N+](=O)[O-])cc3)o2)c2ccccc2)cc1	–	–	–	41.4	–
O=C(C[C@H]1C[C@H](C(=O)N2CCCCC2)[C@@]2(CCc3ccccc3)c3[nH]c4cc(-c5ccco5)ccc4c3CCN2C1=O)NCCC1=CCCCC1	–	–	·	56	–
SMILES	FAS-TE inh	NR3A LBD binder	rCAG RNA binder	NadD block	NadD conf
Cc1cccc(COCC(CC(C)C)N2CCN(C(=O)c3ccc(C(F)(F)F)cc3)CCC2=O)c1 (configuration not stated)	–	–	–	–	·
COc1ccc(/C=N/NC(=O)c2cc(Br)ccc2O)cc1Cn1cc(Cl)cn1	–	20.7	–	38.5	–
CC(C)=CCC/C(C)=C/CNC(=O)C[C@H]1C[C@H](C(=O)N(C(C)C)C(C)C)[C@@]2(C)c3[nH]c4cc(-c5ccco5)ccc4c3CCN2C1=O	–	–	–	33.5	–
NC(=S)N/N=C/c1ccc(-c2ccc(Cl)c(Cl)c2)o1	–	–	–	39.5	–
CSc1ccc(C=NNc2ccc(S(=O)(=O)Nc3ccccc3C(=O)O)cc2[N+](=O)[O-])cc1	–	–	–	41	–
CSc1ccc(C2C(C#N)=C(N)Oc3c2ccc(=O)c2c(C)oc(C)c32)cc1 (configuration not stated)	–	–	–	58	–
CCOc1ccc(NC(=O)Nc2cc(OCC(F)(F)F)cc(OCC(F)(F)F)c2)cc1	–	–	–	–	·
Cc1ccc(Cn2c(C(C)Nc3nc(-c4ccc(C)cc4)cs3)nc3cc(Cl)c(Cl)cc32)cc1 (configuration not stated)	–	–	–	35.2	–
Cc1oc(-c2ccc(F)cc2)cc1-c1nn2c(-c3ccoc3C)nnc2s1	–	–	36.3	53.4	–
O=C(Cn1cnc([N+](=O)[O-])c1)Nc1cc(Oc2ccc(Cl)cc2Cl)cc([N+](=O)[O-])c1	–	12.4	–	31.8	–
O=C(CSc1nnc(-c2ccncc2)n1-c1ccccc1)Nc1ccc2c(c1)OCCO2	·	·	–	·	·
N#Cc1c(NC2CCCCC2)nc(-c2ccco2)c2c1CCCC2	–	–	·	38.2	–
N/C(=N\OC(=O)c1ccc(Br)o1)c1cccnc1	–	–	–	–	·
S=c1[nH]nc(-c2cc(-c3ccccc3)n[nH]2)n1/N=C/c1ccc(Cl)c(Cl)c1	–	24	–	30	–
Nc1[nH]c2cc(C(F)(F)F)ccc2c1C(=O)NCc1ccc(F)cc1	·	·	–	·	·
COc1ccc(-c2c(Cc3ccccc3)nc(NC(=O)c3ccccc3)n2Cc2ccc(OC)cc2OC)cc1	·	·	–	·	·
N#C/C(=C\c1cccc(Oc2ccc(C(F)(F)F)cc2[N+](=O)[O-])c1)c1nc2ccccc2[nH]1	–	–	–	38.4	–
COc1ccc(Cl)cc1N(CC(=O)N/N=C/c1ccc(OC(C)C)cc1)S(=O)(=O)c1ccc(C)c([N+](=O)[O-])c1	–	–	–	31	–
Cc1cccc(NC(=O)CSc2cc(C)c(C#N)c3nc4ccccc4n23)c1	–	12.7	–	42.9	–
Cc1cc[n+]2cc(-c3cccc([N+](=O)[O-])c3)c(-c3cccc([N+](=O)[O-])c3)cc2c1	–	–	–	31.5	–
CC(C)=CCC/C(C)=C/CNC(=O)C[C@H]1C[C@H](C(=O)N2CCOCC2)[C@@]2(CCC3CCCC3)c3[nH]c4cc(-c5ccco5)ccc4c3CCN2C1=O	–	–	–	45.9	–
Cc1ccnc2nc(C(=O)OCC(=O)c3ccc(NC(=O)CC(C)C)cc3)nn12	–	–	–	–	·
O=c1[nH]c(C2CCCN(S(=O)(=O)c3ccccc3Cl)C2)nc2c1nnn2Cc1ccc2c(c1)OCCO2 (configuration not stated)	–	–	–	37	–
COc1cccc(OC)c1C(=O)Nc1nc2ccc(S(C)(=O)=O)cc2s1	–	–	–	–	·
CCOC(=O)c1ccc(N=C2C(=S)N(c3ccc(C(=O)OCC)cc3)C(=N)N2/N=C/c2ccccc2)cc1	–	–	–	39.1	–
COC(=O)[C@]12C[C@H](CC(=O)N3CCN(C(=O)c4ccco4)CC3)C(=O)N(CCC3=CCCCC3)C1=C[C@H](C1CCCC1)O[C@@H]2C	·	·	–	·	·
O=C(CCn1nnc(-c2cccs2)n1)N1CCCC1	·	·	–	·	·
